# Experimental data reported in PubChem BioAssay (NCATS).
# Results filed as inconclusive are left out. A call without a number means that no potency is given here. Values without a mark were called inactive. The source made the active and inactive calls. Calls come from the whole dose curve; as a rule, active = well fitted cell-killing curve with a large enough effect; inconclusive = small, poorly fitted or top-dose-only effect, or effect the other way; inactive = no such curve, though single readings can be large or run the other way.
# Columns and labels:
# [1] = Quantitative High-Throughput drug screen in 47 multiple myeloma cell lines against the NCATS MIPE library collection: MM1R_ATCC cell viability assay (AID 1918981); note: nearly all actives have a fitted effect of over 35% in size; note: potency is the fitted concentration of half-maximal effect
# How it was run: (§1)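 Inhibition of viability over 48 h was scored by ATP content (CellTiter-Glo) in 500-cell wells. Zero and full viability were defined by media-only and DMSO-only wells.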
# [2] = Quantitative High-Throughput drug screen in 47 multiple myeloma cell lines against the NCATS MIPE library collection: LP1_DSMZ cell viability assay (AID 1918982); note: nearly all actives have a fitted effect of over 35% in size
# How it was run: as §1
# [3] = Quantitative High-Throughput drug screen in 47 multiple myeloma cell lines against the NCATS MIPE library collection: OCIMY7_PLB cell viability assay (AID 1918987); note: nearly all actives have a fitted effect of over 65% in size; note: potency is the fitted concentration of half-maximal effect
# How it was run: as §1
# [4] = Quantitative High-Throughput drug screen in 47 multiple myeloma cell lines against the NCATS MIPE library collection: SKMM1_PLB cell viability assay (AID 1919863); details: SKMM1 myeloma viability, CellTiter-Glo ATP, 48 h; viability: hits give low values; note: nearly all actives have a fitted effect of over 35% in size; note: potency is the fitted concentration of half-maximal effect
# How it was run: as §1
# [5] = Quantitative High-Throughput drug screen in 47 multiple myeloma cell lines against the NCATS MIPE library collection: U266_ATCC cell viability assay (AID 1919864); note: nearly all actives have a fitted effect of over 35% in size; note: potency is the fitted concentration of half-maximal effect
# How it was run: as §1
# [6] = Quantitative High-Throughput drug screen in 47 multiple myeloma cell lines against the NCATS MIPE library collection: XG6_PLB cell viability assay (AID 1919865); note: nearly all actives have a fitted effect of over 40% in size; note: potency is the fitted concentration of half-maximal effect
# How it was run: as §1
# [7] = Quantitative High-Throughput drug screen in 47 multiple myeloma cell lines against the NCATS MIPE library collection: XG1_PLB cell viability assay (AID 1919866); note: nearly all actives have a fitted effect of over 35% in size; note: potency is the fitted concentration of half-maximal effect
# How it was run: as §1
# [8] = Quantitative High-Throughput drug screen in 47 multiple myeloma cell lines against the NCATS MIPE library collection: VP6_DJ cell viability assay (AID 1919867); note: nearly all actives have a fitted effect of over 40% in size; note: potency is the fitted concentration of half-maximal effect
# How it was run: as §1
# [9] = Quantitative High-Throughput drug screen in 47 multiple myeloma cell lines against the NCATS MIPE library collection: PE2_PLB cell viability assay (AID 1919869); note: nearly all actives have a fitted effect of over 35% in size; note: potency is the fitted concentration of half-maximal effect
# How it was run: as §1
# [10] = Quantitative High-Throughput drug screen in 47 multiple myeloma cell lines against the NCATS MIPE library collection: PCM6_Riken cell viability assay (AID 1919870); note: nearly all actives have a fitted effect of over 30% in size; note: potency is the fitted concentration of half-maximal effect
# How it was run: as §1
# [11] = Quantitative High-Throughput drug screen in 47 multiple myeloma cell lines against the NCATS MIPE library collection: RPMI8226_ATCC cell viability assay (AID 1919871); note: nearly all actives have a fitted effect of over 30% in size; note: potency is the fitted concentration of half-maximal effect
# How it was run: as §1
# [12] = Quantitative High-Throughput drug screen in 47 multiple myeloma cell lines against the NCATS MIPE library collection: OPM2_DSMZ cell viability assay (AID 1919872); note: nearly all actives have a fitted effect of over 30% in size
# How it was run: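 We plated 500 myeloma cells per well, pinned in MIPE 4.0 compounds, and incubated for 48 hours at 37C. ATP was then quantified with CellTiter-Glo, with DMSO and media-only wells defining 100% and 0%.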
# [13] = Quantitative High-Throughput drug screen in 47 multiple myeloma cell lines against the NCATS MIPE library collection: KMS28BM_JCRB cell viability assay (AID 1919874); note: nearly all actives have a fitted effect of over 35% in size; note: potency is the fitted concentration of half-maximal effect
# How it was run: as §1
# [14] = Quantitative High-Throughput drug screen in 47 multiple myeloma cell lines against the NCATS MIPE library collection: OCIMY5_PLB cell viability assay (AID 1918988); note: potency is the fitted concentration of half-maximal effect; nearly all actives have a fitted effect of over 65% in size
# How it was run: as §1
# [15] = Quantitative High-Throughput drug screen in 47 multiple myeloma cell lines against the NCATS MIPE library collection: KMS11_JCRBsus cell viability assay (AID 1919873); note: nearly all actives have a fitted effect of over 50% in size; note: potency is the fitted concentration of half-maximal effect
# How it was run: as §1
# [16] = Quantitative High-Throughput drug screen in 47 multiple myeloma cell lines against the NCATS MIPE library collection: UTMC2_PLB cell viability assay (AID 1919868); details: CellTiter-Glo ATP luminescence, 48 h; viability (% of DMSO control): at 45.8 µM (top of the series); note: nearly all actives have a fitted effect of over 55% in size; note: potency is the fitted concentration of half-maximal effect
# How it was run: as §1
# [17] = Quantitative High-Throughput drug screen in 47 multiple myeloma cell lines against the NCATS MIPE library collection: KMS34_JCRB cell viability assay (AID 1918985); note: nearly all actives have a fitted effect of over 40% in size
# How it was run: as §1
# [18] = Quantitative High-Throughput drug screen in 47 multiple myeloma cell lines against the NCATS MIPE library collection: OPM1_PLB cell viability assay (AID 1918989); note: nearly all actives have a fitted effect of over 40% in size
# How it was run: as §1
# [19] = Quantitative High-Throughput drug screen in 47 multiple myeloma cell lines against the NCATS MIPE library collection: KMS28PE_JCRB cell viability assay (AID 1918983); note: nearly all actives have a fitted effect of over 35% in size
# How it was run: as §1
smiles,measurement,setting,value
CCOC(=O)c1cncn1[C@H](C)c1ccccc1,Potency,[1],inactive
same,Potency,[2],inactive
same,Potency,[3],inactive
same,Potency,[4],7.43 µM (active)
same,Potency,[5],inactive
same,Potency,[6],inactive
same,Potency,[7],inactive
same,Potency,[8],inactive
same,Potency,[9],inactive
same,Potency,[10],inactive
same,Potency,[11],inactive
same,Potency,[12],inactive
same,Potency,[13],inactive
CC1=NN=C(c2ccc(N)cc2)c2cc3c(cc2C1)OCO3,Potency,[1],inactive
same,Potency,[2],inactive
same,Potency,[14],18.7 µM (active)
same,viability,[4],125%
same,Potency,[6],inactive
same,Potency,[7],inactive
same,Potency,[11],inactive
same,Potency,[12],inactive
same,Potency,[15],inactive
same,Potency,[13],inactive
CC[C@H]1C=CC=CC[C@@H](C)[C@H](O)[C@@](C)(O)C(=O)[C@@H](C)[C@H](O)[C@@H](C)C(=O)[C@@H](C)[C@H](O)[C@@H](C)C=CC(=O)O[C@@H]2[C@@H](C)[C@H](CC1)O[C@]1(CC[C@H](C)[C@H](C[C@@H](C)O)O1)[C@H]2C,Potency,[3],0.001 µM (active)
same,Potency,[14],0.0017 µM (active)
same,Potency,[4],20.9 µM (active)
same,Potency,[5],20.9 µM (active)
same,Potency,[8],0.001 µM (active)
same,Potency,[16],0.001 µM (active)
C[C@]12Cc3cn[nH]c3C[C@@H]1CC[C@@H]1[C@H]2CC[C@@]2(C)[C@H]1CC[C@]2(C)O,Potency,[17],inactive
same,Potency,[3],inactive
same,Potency,[4],3.32 µM (active)
same,Potency,[5],inactive
same,Potency,[6],inactive
same,Potency,[7],inactive
same,Potency,[9],inactive
same,Potency,[12],inactive
same,Potency,[13],inactive
Clc1ccccc1C(c1ccccc1)(c1ccccc1)n1cccn1,Potency,[1],23.5 µM (active)
same,Potency,[18],inactive
same,Potency,[5],10.5 µM (active)
same,Potency,[6],inactive
same,Potency,[7],inactive
same,Potency,[9],inactive
same,Potency,[11],20.9 µM (active)
CCOC(=O)c1c(C(C#N)=CN)c2ccc(Cl)c(Cl)c2n1C,Potency,[6],inactive
same,Potency,[8],inactive
same,Potency,[16],inactive
same,Potency,[9],inactive
same,Potency,[10],inactive
same,Potency,[11],inactive
same,Potency,[12],inactive
same,Potency,[13],inactive
O=C(N[C@@H](COc1ccc2[nH]c(=O)[nH]c2c1)c1ccccc1)c1cccn(Cc2ccc(F)c(F)c2)c1=O,Potency,[17],inactive
same,Potency,[6],18.7 µM (active)
same,Potency,[7],5.26 µM (active)
same,Potency,[12],inactive
O=C(NCC1CCOCC1)c1cnc(Nc2ccc(Cl)cc2Cl)nc1C(F)(F)F,Potency,[19],inactive
same,viability,[4],104%
same,Potency,[5],8.33 µM (active)
same,Potency,[6],6.62 µM (active)
same,Potency,[8],6.62 µM (active)
same,Potency,[10],5.9 µM (active)
same,Potency,[11],inactive
same,Potency,[12],inactive
same,Potency,[15],inactive
same,Potency,[13],inactive
Cc1c(C(=O)Nc2cccc(C(F)(F)F)c2)cc(-c2ccccc2)n1CCCN1CCOCC1,Potency,[3],0.372 µM (active)
same,Potency,[4],26.4 µM (active)
same,Potency,[5],16.6 µM (active)
same,Potency,[16],5.9 µM (active)
same,Potency,[9],14.8 µM (active)
same,Potency,[11],14.8 µM (active)
same,Potency,[15],23.5 µM (active)
same,Potency,[13],5.9 µM (active)
